Where “and” joins values, the source holds several entries; their conditions need not be identical. Equal values may be shown once. Inconclusive results are not listed. Calls of active or inactive are those of the source. The calls were made as follows, unless noted: active = hit-call score of the fitted dose curve at least 0.9, where 1 is the maximum; inactive = score below 0.9.
Tests used:
[1] = CCTE_Mundy_HCI_Cortical_NOG_NeuriteCount: CCTE's Neurite Outgrowth Assay in rat cortical cells for Neurite Count, Mundy Lab (AID 2284212);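 also: cells fixed about two days after chemical exposure began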
Procedure, shortened: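 Neurite number per cell from high-content imaging of betaIII-tubulin immunostaining, with Hoechst nuclear counterstain.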

[2] = CCTE_Mundy_HCI_Cortical_NOG_NeuriteLength: CCTE's Neurite Outgrowth Assay in rat cortical cells for Neurite Length, Mundy Lab (AID 2284213);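 also: neurites imaged about 48 to 50 h after chemical exposure began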
Procedure, shortened: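 Neurite length was read by high-content imaging of βIII-tubulin-labelled neurites in rat primary cortical cultures. Activity was fitted relative to DMSO.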

[3] = CCTE_Mundy_HCI_Cortical_Synap_Neur_Matur_NeuriteLength: CCTE's Synaptogenesis and Neurite Maturation Assay in rat cortical cells for Neurite Length, Mundy Lab (AID 2284214)
Procedure, shortened: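 Neurite length in rat primary cortical cultures is imaged after MAP2, synaptophysin and Hoechst staining. Dosing starts DIV 7, ending DIV 12; DMSO serves as negative control and baseline.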

[4] = CCTE_Mundy_HCI_Cortical_Synap_Neur_Matur_NeuriteSpotCountPerNeuron: CCTE's Synaptogenesis and Neurite Maturation Assay in rat cortical cells for Neurite Spot Count per Neuron Count, Mundy Lab (AID 2284215)
Procedure, shortened: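 Rat primary cortical cells received AraC at DIV 5, then chemicals with a media change at DIV 7, and were fixed at DIV 12. Synaptophysin puncta on MAP2-stained neurites per neuron were counted by high-content imaging, fitted relative to DMSO.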

[5] = TAMU_PeakParms_SingleDonor1434_Chronotropy: Texas A&M University (TAMU) 1.5-hr Human Induced Pluripotent Stem Cell (iPSC)-derived Cardiomyocytes Calcium (Ca+2) Flux Assay for Cardiotoxicity: Chronotropy (changes in peak frequency) (AID 2284217); conditions: actives raise or lower the signal
Procedure, shortened: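 Beat frequency of single-donor iPSC cardiomyocytes was recorded through a calcium-sensitive dye 1.5 hours after exposure to four concentrations up to 100 uM. An EC05 point of departure was derived.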

[6] = CCTE_Mundy_HCI_Cortical_Synap_Neur_Matur_SynapseCount: CCTE's Synaptogenesis and Neurite Maturation Assay in rat cortical cells for Synapse Count, Mundy Lab (AID 2284218)
Procedure, shortened: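 Synapse count per neuron is measured in rat cortical neurons exposed to chemicals between DIV 7 and DIV 12, with glial growth arrested by AraC at DIV 5. Synaptophysin and MAP2 staining is imaged automatically; activity is fitted relative to DMSO.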

[7] = CCTE_Mundy_HCI_hN2_NOG_NeuriteCount: CCTE's Neurite Outgrowth Assay in human hN2 cells for Neurite Count, Mundy Lab (AID 2284219; active = hit-call score of the fitted dose curve at least 0.9, where 1 is the maximum)
Procedure, shortened: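 In this morphology assay, hNP1-derived neurons received test chemical 2 h post-plating and were fixed two days later in warm paraformaldehyde/sucrose containing Hoechst 33342. Neurites, labelled by rabbit anti-βIII-tubulin (1:800) and Alexa Fluor-488 (1:500), were counted automatically.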

[8] = CCTE_Mundy_HCI_hN2_NOG_NeuriteLength: CCTE's Neurite Outgrowth Assay in human hN2 cells for Neurite Length, Mundy Lab (AID 2284220; active = hit-call score of the fitted dose curve at least 0.9, where 1 is the maximum)
Procedure, shortened: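 Read-out is neurite length from high-content imaging of βIII-tubulin/Alexa Fluor-488-labelled neurons, referenced to DMSO controls.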

[9] = CCTE_Mundy_HCI_hN2_NOG_NeuronCount: CCTE's Neurite Outgrowth Assay in human hN2 cells for Neuron Count, Mundy Lab (AID 2284221; active = hit-call score of the fitted dose curve at least 0.9, where 1 is the maximum)
Procedure, shortened: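 Read-out is the number of betaIII-tubulin-positive neurons imaged by automated high-content analysis, with DMSO as negative control.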

[10] = CCTE_Mundy_HCI_hNP1_Pro_ResponderAvgInten: CCTE's Proliferation Assay in human neuroprogenitor cells, Mundy Lab (AID 2284224; active = hit-call score of the fitted dose curve at least 0.9, where 1 is the maximum;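 also: human neural progenitor cells hNP1 derived from WA09 embryonic stem cells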)
Procedure, shortened: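 Proliferation read as average intensity of BrdU-positive cells, imaged at 26.25 h post-dosing: chemical exposure started after 40–44 h culture, BrdU during final 4 h, paraformaldehyde fixation. Positive-direction fit relative to DMSO.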

[11] = UKN4_HCS_LUHMES_cell_viability: Viability Assessment in the University of Konstanz (UKN) Leist Lab Neurite Outgrowth Assay in human LUHMES cells (UKN4) (AID 2284232)
Procedure, shortened: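 Human dopaminergic-model LUHMES neurons were exposed to chemicals for 24 h after a 2-day differentiation. Viability was scored by imaging Hoechst H-33342 staining, with activity fitted in both directions relative to DMSO controls.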

[12] = UKN2_HCS_IMR90_cell_viability: Viability Assessment in the University of Konstanz (UKN) Leist Lab Neural Crest Cell Migration Assay in human induced IMR90 Pluripotent Stem Cells (UKN2) (AID 2284233);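 also: viability of neural crest cells differentiated from IMR90 iPSC measured by calcein-AM fluorescence imaging; cells exposed to compound for 24 h after a 24 h migration phase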
Procedure, shortened: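 Neural crest cells derived from IMR90 iPSC migrate into a stopper-free zone for 24 h in EGF/FGF medium, then are exposed to compound for 24 h. Viability assessed by calcein-AM and Hoechst staining with high-content imaging, fitted bidirectionally versus DMSO.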

[13] = TAMU_HCS_1.5hr_SingleDonor1434_Cytotoxicity: Cytotoxicity Assessment using High-content Screening (HCS) Fluorescent Imaging for the Texas A&M University (TAMU) 1.5-hr Human Induced Pluripotent Stem Cell (iPSC)-derived Cardiotoxicity Assay (AID 2284234; active = hit-call score of the fitted dose curve at least 0.9, where 1 is the maximum)
Procedure, shortened: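 Human iPSC-derived cardiomyocytes dosed at 0.2, 1, 10, 100 uM final (0.5% DMSO) for 90 min at 37 C. Hoechst 33342-stained nuclei counted by 10x high-content imaging; POD is EC10, a 10% drop in total cell count versus DMSO.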

[14] = CCTE_Mundy_HCI_Cortical_NOG_NeuronCount: CCTE's Neurite Outgrowth Assay in rat cortical cells for Neuron Count, Mundy Lab (AID 2284236; active = hit-call score of the fitted dose curve at least 0.9, where 1 is the maximum;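 also: neurons counted by imaging betaIII-tubulin and Hoechst stained cortical cells; cells exposed to compound for about 48 hours before fixation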)
Procedure, shortened: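 Read-out: neuron number by high-content imaging of betaIII-tubulin (Alexa Fluor-488) and Hoechst-labelled rat primary cortical cells.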

[15] = CCTE_Mundy_HCI_hNP1_Casp3_7: CCTE's Caspase-Glo 3/7 Assay in human neuroprogenitor cells for Apoptosis, Mundy Lab (AID 2284240)
Procedure, shortened: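 Luminescent caspase-3/7 readout, 26.5 h post-dose, in human neural progenitor cells from WA09 embryonic stem cells. Cells grew 40–44 h at 37 °C, 5% CO2 before chemical addition. Activity analysed as signal increase over DMSO baseline.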

[16] = CCTE_Mundy_HCI_hNP1_CellTiter: CCTE's Cell Titer-Glo 2 Assay in human neuroprogenitor cells for Viability, Mundy Lab (AID 2284241; active = hit-call score of the fitted dose curve at least 0.9, where 1 is the maximum;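 also: a hit is a drop in ATP luminescence versus DMSO meaning reduced viability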)
Procedure, shortened: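 Viability read as luminescent ATP content (CellTiter-Glo, 30 min room temperature) twenty-four hours after dosing, relative to DMSO. Cells: WA09-derived hNP1 neuroprogenitors on poly-L-ornithine/laminin, plated 40 to 44 hours before chemical.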

[17] = CCTE_Mundy_HCI_Cortical_Synap_Neur_Matur_NeuronCount: CCTE's Synaptogenesis and Neurite Maturation Assay in rat cortical cells for Neuron Count, Mundy Lab (AID 2284242; active = hit-call score of the fitted dose curve at least 0.9, where 1 is the maximum;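 also: neuron number from Hoechst nuclei and MAP2 staining by high-content imaging; hits reduce neuron count versus DMSO baseline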)
Procedure, shortened: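 Imaging-based neuron count in rat cortical cultures after chemical exposure from DIV 7 to DIV 12, with AraC added at DIV 5. Activity is fitted relative to DMSO.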

Measured: AC50

[CH3][Hg][Cl]
active: [1] 493 nM | [2] 222 nM and 316 nM | [3] 428 nM | [4] 576 nM | [5] 21200 nM | [6] 582 nM | [7] 118 nM | [8] 99 nM | [9] 172 nM | [10] 2120 nM | [11] 381 nM | [12] 5000 nM | [13] 8350 nM | [14] 708 nM and 631 nM | [15] 1150 nM | [16] 9570 nM | [17] 850 nM

From PubChem BioAssay (EPA / NIEHS)
